Assay results: PubChem BioAssay AID1159580 (chemical genetic matrix, 2015)
Among all 5,500 compounds or so, about 2,000 (36%) were called active. Another 18% or so got no clear call; they are omitted. Cut-off read from the data, not from the text of the source: active = normalized growth mostly below about 0.91 (no sharp cut-off); inconclusive = no clear call, values can overlap the other calls; inactive = mostly above about 0.92. The list shows a part of the results.

Assay: chemical genetic growth profiling, strain panel (AID 1159580);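 note: tested at 20 µM; growth read once vehicle control cultures reached saturation at 30 °C; 1 = growth at the plate median or of vehicle wells; lower values mean less growth of the strain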
Details: S. cerevisiae deletion strains, growth OD

Measured: normalized growth

c1ccc2c(N3CCNCC3)cccc2c1
inactive: locus YAL040C, strain CLN3, hits give low values 1.03 | locus YCL061C, strain MRC1 (second series), hits give low values 1 | locus YDR150W, strain NUM1, hits give low values 0.994 | locus YDR363W, strain ESC2, hits give low values 0.999 | locus YER002W, strain NOP16, hits give low values 1.01 | locus YGR078C, strain PAC10, hits give low values 0.993 | locus YGR229C, strain SMI1, hits give low values 1.02 | locus YMR307W, strain GAS1, hits give low values 0.99 | locus YNL153C, strain GIM3, hits give low values 0.991 | locus YNL175C, strain NOP13, hits give low values 1.01 | locus YNL197C, strain WHI3, hits give low values 0.997 | locus YNL224C, strain SQS1, hits give low values 1.01 | locus YNL322C, strain KRE1, hits give low values 1.01 | locus YOR083W, strain WHI5 (second series), hits give low values 1 | locus YPL055C, strain LGE1, hits give low values 1.02 | locus YPL241C, strain CIN2, hits give low values 1

CN1CC(=O)N2[C@H](c3ccc4c(c3)OCO4)c3[nH]c4ccccc4c3C[C@@H]2C1=O
inactive: locus YHR030C, strain SLT2, hits give low values 0.966 | locus YHR079C, strain IRE1, hits give low values 0.947 | locus YJL095W, strain BCK1, hits give low values 0.964 | locus YJR066W, strain TOR1, hits give low values 0.913 | locus YLR113W, strain HOG1, hits give low values 0.968 | locus YNL183C, strain NPR1, hits give low values 0.918 | locus YOR231W, strain MKK1, hits give low values 0.975 | locus YPL256C, strain CLN2, hits give low values 0.946

O=C(O)c1ccc2c(c1)OCO2
inactive: locus YAL021C, strain ccr4, hits give low values 1.01 | locus YAL026C, strain drs2, hits give low values 0.983 | locus YAL030W, strain snc1, hits give low values 1.01 | locus YBL061C, strain skt5, hits give low values 1 | locus YBR009C, strain hhf1, hits give low values 0.997 | locus YBR023C, strain chs3, hits give low values 1.01 | locus YBR171W, strain sec66, hits give low values 0.992 | locus YBR231C, strain swc5, hits give low values 1.01 | locus YBR279W, strain paf1, hits give low values 1.01 | locus YCL011C, strain gbp2, hits give low values 0.979 | locus YCL016C, strain dcc1, hits give low values 1.01 | locus YCL061C, strain MRC1, hits give low values 0.984 | locus YCL069W, strain vba3, hits give low values 0.984 | locus YCR088W, strain abp1, hits give low values 0.984 | locus YDL005C, strain med2, hits give low values 1.01 | locus YDL040C, strain nat1, hits give low values 1.01 | locus YDR001C, strain nth1, hits give low values 0.982 | locus YDR069C, strain doa4, hits give low values 1.02 | locus YDR137W, strain rgp1, hits give low values 1.01 | locus YDR159W, strain sac3, hits give low values 0.98 | locus YDR195W, strain ref2 1.02 | locus YDR297W, strain sur2, hits give low values 1.01 | locus YDR334W, strain swr1, hits give low values 0.994 | locus YDR335W, strain msn5, hits give low values 1.01 | locus YDR392W, strain spt3, hits give low values 0.979 | locus YEL003W, strain gim4, hits give low values 0.98 | locus YEL037C, strain rad23, hits give low values 0.987 | locus YEL061C, strain CIN8 (second series), hits give low values 0.988 | locus YER015W, strain faa2, hits give low values 0.997 | locus YER016W, strain bim1, hits give low values 1.01 | locus YER111C, strain swi4, hits give low values 0.978 | locus YER155C, strain BEM2 (second series), hits give low values 0.992 | locus YFR010W, strain ubp6, hits give low values 0.994 | locus YGL167C, strain pmr1, hits give low values 1.02 | locus YGL173C, strain kem1, hits give low values 1.01 | locus YGL227W, strain vid30, hits give low values 0.973 | locus YGL240W, strain doc1, hits give low values 0.998 | locus YGL253W, strain hxk2, hits give low values 1.01 | locus YHR013C, strain ard1, hits give low values 1.05 | locus YHR027C, strain rpn1, hits give low values 1.03 | locus YHR142W, strain chs7, hits give low values 1 | locus YJL092W, strain hpr5, hits give low values 0.985 | locus YJL095W, strain BCK1 (second series), hits give low values 1.02 | locus YJL115W, strain asf1, hits give low values 0.994 | locus YJL129C, strain trk1, hits give low values 0.998 | locus YJL154C, strain vps35, hits give low values 0.989 | locus YJL164C, strain tpk1, hits give low values 1 | locus YJL166W, strain qcr8, hits give low values 1.02 | locus YJL187C, strain SWE1, hits give low values 1.02 | locus YKL160W, strain elf1, hits give low values 1 | locus YKR026C, strain gcn3, hits give low values 0.983 | locus YKR091W, strain srl3, hits give low values 1.01 | locus YLL001W, strain dnm1, hits give low values 1.01 | locus YLL026W, hits give low values 1.01 | locus YLL041C, strain sdh2, hits give low values 1 | locus YLR027C, strain aat2, hits give low values 1 | locus YLR221C, strain rsa3, hits give low values 0.999 | locus YLR258W, strain gsy2, hits give low values 1 | locus YLR262C, strain YPT6 (second series), hits give low values 1.01 | locus YLR320W, strain mms22, hits give low values 1.03 | locus YLR342W, strain FKS1, hits give low values 1.05 | locus YLR357W, strain rsc2, hits give low values 1.09 | locus YLR370C, strain arc18, hits give low values 1.01 | locus YLR384C, strain iki3, hits give low values 1.01 | locus YML120C, strain ndi1, hits give low values 1.01 | locus YMR058W, strain fet3, hits give low values 0.997 | locus YMR125W, strain sto1, hits give low values 1.07 | locus YMR129W, hits give low values 1 | locus YMR205C, strain PFK2, hits give low values 1.01 | locus YMR231W, strain pep5, hits give low values 1.01 | locus YNL071W, strain lat1, hits give low values 1.01 | locus YNL209W, strain ssb2, hits give low values 1.01 | locus YNL248C, strain rpa49, hits give low values 1.02 | locus YNL322C, strain KRE1 (second series), hits give low values 0.991 | locus YNR049C, strain mso1, hits give low values 1.01 | locus YOR001W, strain rrp6, hits give low values 0.994 | locus YOR070C, strain gyp1, hits give low values 0.999 | locus YOR080W, strain dia2, hits give low values 1.01 | locus YOR083W, strain WHI5, hits give low values 1 | locus YOR106W, strain vam3, hits give low values 1 | locus YOR265W, strain rbl2, hits give low values 1 | locus YOR270C, strain vph1, hits give low values 1.05 | locus YOR290C, strain snf2, hits give low values 0.967 | locus YPL051W, strain arl3, hits give low values 1.01 | locus YPL078C, strain atp4, hits give low values 0.995 | locus YPL106C, strain sse1, hits give low values 1 | locus YPL240C, strain hsp82, hits give low values 1.01
